Source: PubChem BioAssay (National Center for Advancing Translational Sciences (NCATS))
Only some compounds are listed: those with a hit (about 2.5% of all), similar ones and a draw of the others.
HTT-AS act – activates huntingtin-antisense promoter activity; Potency, µM (highest dose often 57.5 µM), for the others: at the highest dose activity change, positive = activation, usual class: activators; HEK293 HTT-AS promoter firefly luciferase reporter, 24 h; response scale: percent change from vehicle, -100% = no light; actives 0.24% (n = 48,000); AID 1508624; note: potency is the fitted concentration of half-maximal effect; nearly all actives have a fitted effect of over 55% in size
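Firefly luciferase signal from promoter-reporter HEK293 cells was scaled between vehicle (0%) and zero RLU (-100%). Compounds were tested at final concentrations of up to 57.5 uM over 24 h at 37 degrees C. PTC124 at 50 uM final served as control inhibitor.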
FH mod – Identification of activators of human fumarate hydratase by quantitative high-throughput screening; Fumarate hydratase, mitochondrial (Homo sapiens), P07954; FH coupled MDH/diaphorase resazurin fluorescence, 15 min; Potency, µM (titrated, usually from 79.9 µM), inactives show at the top dose activity change, negative = inhibition, usual class: inhibitors; actives 0.22% (n = 54,000); note: potency is the fitted concentration of half-maximal effect; % is set by controls: 0 for no effect and ±100 for the full control effect; the screen sought activators but most active calls are inhibition curves; nearly all actives have a fitted effect of over 45% in size
HTT prom inh – HTT promoter inhibition; HEK293 HTT promoter firefly luciferase reporter, 24 h; Potency, µM (highest dose often 57.5 µM), for inactives: top-dose activity change, negative = inhibition, most hits filed as inhibitors; actives 0.93% (n = 48,000); AID 1508623; note: potency is the fitted concentration of half-maximal effect; nearly all actives have a fitted effect of over 50% in size
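Firefly luciferase readout (Dual-Glo, 10 min RT) after 24 h, 37 °C compound exposure (final up to 57.5 uM) of HEK293 reporter cells cultured 24 h beforehand; PTC124 at 50 uM final as control inhibitor; activity scaled vehicle 0%, zero RLU -100%.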
GALK inh – inhibits human galactokinase; Potency, µM (series often up to 57.5 µM), inactives show at the top dose activity, negative = inhibition, actives largely listed as inhibitors; AID 1347072; P51570; recombinant GALK, Kinase-Glo ATP luminescence, 1 h; 44,000 tested, under 10 active;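 note: plate controls were full GALK reaction for no effect and reaction lacking GALK for full effect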
Target sequence (P51570 whole entry, looked up): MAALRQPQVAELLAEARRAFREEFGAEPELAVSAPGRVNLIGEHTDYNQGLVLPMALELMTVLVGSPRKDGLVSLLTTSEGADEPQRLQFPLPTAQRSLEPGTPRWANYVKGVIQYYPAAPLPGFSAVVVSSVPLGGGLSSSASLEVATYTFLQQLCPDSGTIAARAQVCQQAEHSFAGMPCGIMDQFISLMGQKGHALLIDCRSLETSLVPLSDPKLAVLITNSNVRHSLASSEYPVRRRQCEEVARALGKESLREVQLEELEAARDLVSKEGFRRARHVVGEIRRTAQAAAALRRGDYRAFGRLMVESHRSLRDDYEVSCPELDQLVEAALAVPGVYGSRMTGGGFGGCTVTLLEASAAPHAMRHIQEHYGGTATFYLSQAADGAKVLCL
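Human GALK (5 nM) was incubated with 35 uM ATP and 100 uM galactose in 20 mM HEPES pH 8.0 with MgCl2, NaCl, DTT and BSA for 1 h at room temperature. Remaining ATP was measured by Kinase-Glo Plus luminescence.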
NTMT1 inhibitor – blocks human N-terminal methyltransferase 1 activity | actives 2.5% (n = 59,000) | Potency, µM (top dose mostly 114 µM), for the others: top-dose activity change, negative = inhibition, most hits filed as inhibitors | NTMT1 MTase-Glo SAH luminescence, purified enzyme | AID 1645870;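 note: potency is the fitted concentration of half-maximal effect; plate controls were DMSO vehicle for no effect and no enzyme for full effect; nearly all actives have a fitted effect of over 65% in size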
Target sequence (Q9BV86 whole entry, looked up): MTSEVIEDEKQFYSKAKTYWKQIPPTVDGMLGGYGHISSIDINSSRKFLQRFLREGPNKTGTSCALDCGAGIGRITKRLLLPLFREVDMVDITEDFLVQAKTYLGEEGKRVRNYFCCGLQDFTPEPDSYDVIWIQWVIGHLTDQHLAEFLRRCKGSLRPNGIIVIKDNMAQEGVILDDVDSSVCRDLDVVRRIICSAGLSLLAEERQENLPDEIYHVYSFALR
An asterisk follows results filed as active; ! = a repeat was not active; [ ] = remark or other dose. Calls come from the whole dose curve; as a rule, active = well fitted curve in the direction sought with a large enough effect; inconclusive = small, poorly fitted or top-dose-only effect, or another doubt; inactive = no such curve, though single readings can be large; an effect the other way counts as inactive or inconclusive.

How did CC(Oc1cc(-n2cnc3ccc(CN4CCN(C)CC4)cc32)sc1C(N)=O)c1ccccc1C(F)(F)F (stereo unspecified) do in these assays?
FH mod: -2%; NTMT1 inhibitor: -18%[57.5 µM]

How did O=C(NCCCN1CCCCC1)c1cc(Sc2ccc(Cl)cc2)nc2ccccc12 do in these assays?
HTT-AS act: -26%; FH mod: -8%; HTT prom inh: -25%; GALK inh: -1%; NTMT1 inhibitor: 89µM*

Results for COc1cccc(NC(=O)CN(CCc2ccccc2)S(=O)(=O)c2ccc(Cl)cc2)c1 ?
HTT-AS act: -15%; FH mod: -3%; HTT prom inh: -18%; GALK inh: -2%; NTMT1 inhibitor: 2.5µM*

Results for Cc1nc2c(c(C)nn2-c2ccccc2)c(C)c1CCC(=O)NCCc1ccccc1 ?
HTT-AS act: -7%; FH mod: -3%; HTT prom inh: -1%; GALK inh: -3%; NTMT1 inhibitor: 8%

Results for O=C(NCc1cccc(Cl)c1)C1CCCN(c2nn3cc(-c4ccc(F)cc4)nc3s2)C1 (stereo unspecified) ?
HTT-AS act: -70%; FH mod: -10%; HTT prom inh: 2.5µM*; GALK inh: -6%; NTMT1 inhibitor: 2%

Results for Fc1cccc(Cl)c1CNc1n[nH]c(-c2ccco2)n1 ?
HTT-AS act: 5µM*; FH mod: 1%; HTT prom inh: 47%; GALK inh: 0%; NTMT1 inhibitor: -26%

How did Cc1nc(NCc2ccc(-c3cccnc3)cc2)c2ccccc2n1 do in these assays?
NTMT1 inhibitor: -1%

What do the screens show for `O=C(Nc1ccc(F)cc1)c1ccc(Cn2nc(N3CCN(c4ccccc4)CC3)ccc2=O)o1`?
HTT-AS act: -42%; FH mod: -26%; HTT prom inh: 14µM*; GALK inh: 0%; NTMT1 inhibitor: -6%

What do the screens show for `COc1cc(NC(=O)c2cccc(-n3cc(NC(=O)Nc4cccc(C)c4)cn3)c2)cc(OC)c1OC`?
FH mod: 4%; NTMT1 inhibitor: 3%[57.5 µM]

How did Cc1cc(Nc2cccc(Cl)c2)nc2ccc(NC(=O)c3cccnc3)cc12 do in these assays?
HTT-AS act: -60%; FH mod: inconclusive; HTT prom inh: inconclusive; GALK inh: -9%; NTMT1 inhibitor: inconclusive

What do the screens show for `C#Cc1cccc(Nc2ncnc3cc4c(cc23)OCCOCCOCCO4)c1`?
FH mod: -4%; NTMT1 inhibitor: inconclusive

What do the screens show for `CCOC(=O)/C=C(C)/C=C/C=C(C)/C=C/c1c(C)cc(OC)c(C)c1C`?
HTT-AS act: -8%; FH mod: -6%[53.3 µM]; HTT prom inh: 7%; NTMT1 inhibitor: 10%[57.5 µM]

How did Cc1c(C)n(Cc2ccccc2)c2ccc(C(=O)NCc3ccc(OC(C)C)cc3)cc12 do in these assays?
HTT-AS act: -23%; FH mod: -18%; HTT prom inh: -16%; GALK inh: -1%; NTMT1 inhibitor: -5%

What do the screens show for `COc1cc(-c2nc(Nc3ccc(F)c(F)c3)c3ccccc3n2)cc(OC)n1`?
NTMT1 inhibitor: -24%

Results for O=C(CN1C(=O)C2(SCC(=O)N2c2ccccc2)c2ccccc21)NCc1ccccc1 (stereo unspecified) ?
HTT-AS act: -8%; FH mod: -10%; HTT prom inh: -22%; GALK inh: -1%; NTMT1 inhibitor: 89µM*

Results for CN[C@@H](C)C(=O)N[C@H]1CCCC[C@H]2CC[C@@H](C(=O)N[C@@H](c3ccccc3)c3cn(CCCCc4ccc(CCCCn5cc([C@@H](NC(=O)[C@@H]6CC[C@@H]7CCCC[C@H](NC(=O)[C@H](C)NC)C(=O)N76)c6ccccc6)nn5)cc4)nn3)N2C1=O ?
HTT-AS act: -2%; FH mod: -8%[53.3 µM]; HTT prom inh: 8%; NTMT1 inhibitor: 28µM*!

How did CC(C)c1ccccc1Cc1cc(C(=O)Nc2ccc(S(=O)(=O)c3ccccc3C(C)(C)C)cc2)c(O)c(O)c1O do in these assays?
HTT-AS act: -36%; FH mod: 2%[53.3 µM]; HTT prom inh: inconclusive; NTMT1 inhibitor: 71µM*!

What do the screens show for `O=S(=O)(c1ccccc1)n1nc(-c2ccco2)nc1NCc1ccccc1`?
HTT-AS act: 13µM*; FH mod: -14%; HTT prom inh: 37%; GALK inh: 9%; NTMT1 inhibitor: -1%

What do the screens show for `COc1ccc2c(c1)O[C@H](O[C@@H]1O[C@H](CO)[C@@H](O)[C@H](O)[C@H]1O)C(=O)N2`?
FH mod: -1%[53.3 µM]; NTMT1 inhibitor: -12%[29.8 µM]

What do the screens show for `O=C(c1cc2ccc3cccnc3c2[nH]1)N1CCCCC1`?
HTT-AS act: inconclusive; FH mod: 5%; HTT prom inh: -50%; GALK inh: 6%; NTMT1 inhibitor: 40µM*

How did Cc1c(C(=O)N2CCOc3ccc(-c4ccc(N)nc4)cc3C2)ccc(S(C)(=O)=O)c1F do in these assays?
FH mod: 5%; NTMT1 inhibitor: 50µM*!

Results for COc1cccc(-c2nc3cc(NC(=O)c4ccc(C)c([N+](=O)[O-])c4)ccc3o2)c1 ?
NTMT1 inhibitor: 79µM*

How did CCOc1ccc(NC(=O)c2ncn(-c3ccccc3)n2)cc1 do in these assays?
HTT-AS act: 8.9µM*; FH mod: -4%; HTT prom inh: 36%; GALK inh: 3%; NTMT1 inhibitor: -3%

What do the screens show for `Cc1cccc(NC(=O)Cn2c(=O)n(CCc3ccccc3)c(=O)c3ccccc32)c1`?
HTT-AS act: -9%; FH mod: -5%; HTT prom inh: -2%; GALK inh: 6%; NTMT1 inhibitor: 10%

Results for Cc1ccc(-c2cc(C(=O)Nc3ccccn3)c3ccccc3n2)cc1C ?
NTMT1 inhibitor: -8%

How did O=C1CCCC2=C1C(c1[nH]ncc1Cl)N=C(Nc1nccs1)N2 (stereo unspecified) do in these assays?
NTMT1 inhibitor: -2%

How did Cc1ccc(CN2CCCn3nc(C(=O)NCc4cc(C)ccc4C)cc3C2=O)cc1 do in these assays?
HTT-AS act: -21%; FH mod: -16%; HTT prom inh: 28µM*; GALK inh: -3%; NTMT1 inhibitor: 13%

Results for COc1ccc(N2CC(NC(=O)C3CCCCC3)CC2=O)cc1 (stereo unspecified) ?
HTT-AS act: -5%; FH mod: 2%; HTT prom inh: -18%; GALK inh: 2%; NTMT1 inhibitor: 9%

Results for N#C/C(=C\c1ccc(-c2cc(Cl)ccc2Cl)o1)C(=O)Nc1ccccc1C(=O)O ?
HTT-AS act: -4%; FH mod: -18%; HTT prom inh: 16%; GALK inh: 0%; NTMT1 inhibitor: 10µM*

How did O=S(=O)(c1cccc(Cl)c1)n1c(/C=C/c2ccccc2Cl)nc2ccccc21 do in these assays?
HTT-AS act: inconclusive; FH mod: -18%; HTT prom inh: -46%; GALK inh: 10%; NTMT1 inhibitor: 6.3µM*

Results for CC(=O)OC1[C@H]2[C@@H](C[C@@H](C)[C@@H]3C=CC(=O)[C@@]13C)OC(=O)[C@@H]2C (stereo partly specified) ?
FH mod: inconclusive; NTMT1 inhibitor: -11%[57.5 µM]

Results for COc1cccc2cc(-c3nnc(Nc4ccccc4C)s3)c(=O)oc12 ?
HTT-AS act: inconclusive; FH mod: 3%; HTT prom inh: 68%; GALK inh: 2%; NTMT1 inhibitor: -2%

What do the screens show for `Cc1ccc(C2=CC(c3ccc(Cl)cc3)n3nc(-c4ccc(C)cc4)nc3N2)cc1` (stereo unspecified)?
HTT-AS act: -33%; FH mod: -13%; HTT prom inh: inconclusive; GALK inh: 4%; NTMT1 inhibitor: 17%

What do the screens show for `CCN1C(=O)N2Cc3cc(OC)cc(OC)c3[C@@H](C)C=C2C12CCN(Cc1cc(C)cc(C)c1)CC2`?
NTMT1 inhibitor: 21%
